IMPase inh = IMPase inhibition in cells; P97697; CHO-M1 cells, IP1 accumulation, HTRF TR-FRET ratio; inhibition (IP1 accumulation), % at 46.1 µM; 120,000 tested, under 10 active; AID 901; active means well fitted curve in the direction sought with a large enough effect in the signal ratio, not every such curve was filed as active; inconclusive means small, poorly fitted or top-dose-only effect, or a change in a side signal; inactive means no such curve, though single readings can be large or run the other way; the % refers to the signal ratio;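 further: cells stimulated with carbachol in lithium chloride buffer; higher means more IMPase inhibition seen as more IP1 and lower FRET ratio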
Target sequence (P97697 whole entry, looked up): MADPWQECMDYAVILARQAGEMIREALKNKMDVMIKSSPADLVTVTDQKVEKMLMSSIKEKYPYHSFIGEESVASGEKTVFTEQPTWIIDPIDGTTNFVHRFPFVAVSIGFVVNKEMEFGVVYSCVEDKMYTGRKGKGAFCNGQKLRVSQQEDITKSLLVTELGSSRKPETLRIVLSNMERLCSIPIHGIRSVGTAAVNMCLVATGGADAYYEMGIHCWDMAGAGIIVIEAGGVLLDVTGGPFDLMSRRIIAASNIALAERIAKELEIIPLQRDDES
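In this qHTS, compounds (final up to 46 uM) act on CHO-M1 cells that are then activated through the M1 receptor with carbachol, in pH 7.4 buffer containing 50 mM LiCl, for 30 min. IP1 accumulation is quantified by the IP-One immunoassay.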
PNC inhibitor = perinucleolar compartment assembly inhibition; PC3M PTB-GFP, PNC prevalence imaging, 16 h; stronger effect = lower value; activity change (PNC), negative = inhibition, % at 10 µM; 140,000 tested, 3.1% active;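 active means readout at or below -70, meaning at least 70% loss of cells showing the perinucleolar compartment, a nuclear body marking cancer cells; inconclusive means readout between -30 and a set limit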
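PC3M cells stably expressing PTB-GFP, 750–1000 cells/well, treated 16 h at 37 °C with compound (23 nl of library stock), in duplicate. After paraformaldehyde fixation and Hoechst stain, imaged at 20x; PNC prevalence scored by image analysis.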
NPSR antag = antagonists of human neuropeptide S receptor cAMP signaling. Potency, µM (doses to about 38.3 µM), hits mostly inhibitors. CHO-NPSR cells, cAMP TR-FRET, antagonist mode. 220,000 tested, 1% active. AID 1461; active means well fitted curve in the direction sought with a large enough effect; inconclusive means small, poorly fitted or top-dose-only effect, or another doubt; inactive means no such curve, though single readings can be large; an effect the other way counts as inactive or inconclusive; further: nearly all actives have a fitted effect of over 50% in size
IMPase Li cell = IMPase inhibition in cells with lithium potentiation; CHO-M1 cells, IP1 TR-FRET (IP-One), carbachol + lithium; Potency, µM (doses to about 59.4 µM), most hits filed as inhibitors; 210,000 tested, 0.35% active; active means well fitted curve in the direction sought with a large enough effect; inconclusive means small, poorly fitted or top-dose-only effect, or another doubt; inactive means no such curve, though single readings can be large; an effect the other way counts as inactive or inconclusive;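 further: IP1 builds up when IMPase is blocked and the TR-FRET signal falls; nearly all actives have a fitted effect of over 50% in size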
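Readout is a homogeneous TR-FRET IP1 immunoassay (Ex 320, Em 665 and 620), where raised cytosolic IP1 lowers signal. Cells were CHO-M1 treated 30 min at 37C with test compounds plus a little lithium; AC50 values came from Hill-equation fitting.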
HPGD inh = blocks human HPGD enzyme activity. Potency, µM, most hits filed as inhibitors. AID 894. P15428. 150,000 tested, 4.3% active. purified HPGD, NADH fluorescence kinetic, PGE2 substrate
Target sequence (P15428 whole entry, looked up): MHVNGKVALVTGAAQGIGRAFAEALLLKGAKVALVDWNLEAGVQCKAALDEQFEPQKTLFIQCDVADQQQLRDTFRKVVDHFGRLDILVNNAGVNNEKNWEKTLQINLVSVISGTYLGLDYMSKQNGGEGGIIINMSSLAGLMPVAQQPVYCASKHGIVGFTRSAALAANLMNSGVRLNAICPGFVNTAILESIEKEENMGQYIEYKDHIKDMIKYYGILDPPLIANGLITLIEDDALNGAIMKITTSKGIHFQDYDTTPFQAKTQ
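20 nM HPGD preincubated 15 min at room temperature with compound in 50 mM Tris-HCl pH 8, 0.01% Tween 20. Started with 1 mM NAD+ and 30 uM prostaglandin E2; NADH fluorescence (360/450 nm) read 5 times over 30-s intervals, last minus first.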
ALDH1A1 inh = blocks purified human ALDH1A1 activity; P00352; Purified ALDH1A1, NADH fluorescence, propionaldehyde substrate; Potency, µM (doses to about 75.3 µM), actives largely listed as inhibitors; 220,000 tested, 7.3% active
Hits are given with their value; 0 = inactive; ? = inconclusive; - = not tested or not shown; [ ] = remark or other dose. This is a sample that favours compounds with a hit; in the whole collection about 11% have one here. Unless noted, the call rests on the fitted dose curve; in most records, active means well fitted inhibition curve with a large enough effect (not every such curve was filed as active); inconclusive means small, poorly fitted or top-dose-only effect, or another doubt; inactive means no such curve, though single readings can be large or run the other way.

SMILES	IMPase inh	PNC inhibitor	NPSR antag	IMPase Li cell	HPGD inh	ALDH1A1 inh
CCOC(=O)c1ccc(NC(=O)NCc2ccncc2)cc1	0	0	0	0	0	0
C=C(C)c1cccc(C(C)(C)NC(=O)NC(c2ccccc2)c2ccc(OC)cc2)c1 (centres undefined)	-	0	0	0	0	0
S=C(c1ccc(-c2cccc(Cl)c2)o1)N1CCCCC1	-	-	0	0	-	14.1µM
O=C(NCCc1cn2ccsc2n1)c1cccs1	0	0	0	0	25µM	?
CCN(CC)c1ccc(NC(=O)COC(=O)C23CCC(=O)N2c2ccccc2S3)cc1 (centres undefined)	0	0	0	0	0	?
CC(=O)N1CCC(N(CCN2CCOCC2)C(=S)Nc2ccccc2C)CC1	-	-112	0	0	0	0
CCC(=O)Nc1ccc(C(=O)Nc2ccc(Br)cc2F)cc1	-	-	0	0	-	0
Cc1ccc(O)c(C=Nc2cc(C)ccc2O)c1	-	?	0	0	0	0
S=C(NCc1ccccc1)NCc1ccccc1	0	0	0	0	14µM	?
Cn1c(=O)c2[nH]c(-c3ccccc3)c(O)c2n(C)c1=O	?	0	0	0	?	11µM
O=[N+]([O-])c1ccccc1CNC1CCCCCC1	-	-	0	0	-	14µM
O=C(CSc1nnc(-c2ccncc2)o1)c1cccc([N+](=O)[O-])c1	-	-	0	0	-	14.1µM
Brc1ccc2c(c1)C(C1=NCCN1)c1ccccc1CS2 (centres undefined)	-	-109.0	0	0	0	0
O=C(O)CCN1c2ccccc2Sc2ccccc21	-	-	0	-	-	0
COc1cccc(C(=O)N2CCN(Cc3cc(Br)ccc3OC)CC2)c1	0	0	0	0	0	0
CCCCCCN1C2=NCCCN2c2ccccc21	-	-	0	-	-	0
Oc1c(CN2CCN(c3ccccn3)CC2)cc(Cl)c2cccnc12	0	?	?	0	0	0
COc1ccc(-c2csc(Nc3ccc(S(N)(=O)=O)cc3)n2)cc1OC	-	-	0	0	-	0
O=C(Nc1ccc(OC(F)F)c(Cl)c1)C(c1ccccc1)c1ccccc1	0	?	0	0	0	14µM
CSC1=N/C(=C\c2c(F)cccc2Cl)C(=O)S1	-	0	0	0	4.47µM	0
Fc1cccc(Nc2nc(-c3ccncc3)nc3ccccc23)c1	-	0	0	0	?	?
COCC(C)NC(=O)c1ccc(N(C)C)cc1 (centres undefined)	0	0	0	0	22µM	8.9µM
Cn1c(SCC(=O)N/N=C/c2ccco2)nc2ccccc21	-	-	0	0	-	?
c1ccc(CNCc2ccc3c(c2)OCO3)nc1	0	?	0	0	0	?
CCN(CC)C(=O)c1sc(N)c(C#N)c1C	0	-95	0	0	0	?
SMILES	IMPase inh	PNC inhibitor	NPSR antag	IMPase Li cell	HPGD inh	ALDH1A1 inh
Cc1n[nH]c(=O)nc1NCC1CCCO1 (centres undefined)	0	0	0	0	28.2µM	?
CC1=C/C(=N\NC(=S)Nc2cccnc2)CC(C)(C)C1	-	-	1.3µM	0	-	12µM
CCN(CC)c1ccc(/C=N/O)cc1	-	-	0	0	-	?
O=C(O)CSc1nnnn1-c1ccccc1	0	?	0	0	0	0
CC(C)CCSc1nc2c(c(=O)[nH]c(=O)n2C)n1CCCc1ccccc1	0	0	?	0	?	0
CCOC(=O)N1CCc2c(sc(NC(=O)CN3CCOCC3)c2C(=O)Nc2ccccc2)C1	-	-	0	0	-	?
CCCCC(=O)Nc1ccc(NC(=O)c2ccccc2OC)cn1	0	0	0	0	0	?
CSc1nc(-c2ccc(C)cc2)nc(C(Cl)Cl)n1	0	-106.0	0	0	0	0
CC(=O)NC(NC(C)=O)c1ccc(Br)cc1	0	0	0	0	0	0
O=C1[C@@H]2C(c3cccnc3)=NO[C@@H]2C(=O)N1c1ccc(Br)cc1	-	-	0	-	-	7.9µM
O=C1C(C2=C(O)c3ccccc3C2=O)=Nc2ccccc21	0	0	0	0	0	1.3µM
O=C(C[n+]1cc(-c2ccccc2)n2c1CCCCC2)c1ccc(Br)cc1	-	-	0	0	-	0
Cc1c(Cl)cccc1NCC(=O)NN=C1CCCC1	-	-	0	0	-	0
CCOc1ccc(C(=O)NC(=S)Nc2ccc(N3CCC(C)CC3)cc2)cc1[N+](=O)[O-]	0	-119	0	0	0	7.9µM
Cn1cccc1C(=O)NC(=O)COC(=O)c1ccc(O)cc1	0	0	0	0	0	3.16µM
O=[N+]([O-])c1cc(/C=N/O)ccc1Sc1ccccc1	0	0	?	0	25.1µM	?
CCn1cc(/C=C/C(=O)Nc2c(C)nn(Cc3ccccc3)c2C)cn1	-	?	0	0	0	?
CC(C)c1ccc(C2C3CSCC=C3C(C#N)=C(N)C2(C#N)C#N)cc1 (centres undefined)	0	0	10µM	0	?	16µM
CCOC(=O)c1c(C)oc2c1c1c(c3ccccc32)OCN(CCCC(=O)O)C1	-	-	0	-	-	7.9µM
O=C1CC(N2CCCCCC2)C(=O)N1c1ccc2c(c1)OCO2 (centres undefined)	0	0	0	0	0	5µM
CCOC(=O)CSC1=C(C#N)C(c2ccco2)C(C(=O)Nc2cccc(C(F)(F)F)c2)=C(C)N1 (centres undefined)	0	?	0	0	?	?
O=Cc1cn(-c2ccccc2)nc1-c1cccnc1	-	-	0	0	-	0
CC[C@H](C)/C=C(C)/C=C/C1=CC2=CC(=O)[C@]3(C)OC(=O)[C@@H](C(C)=O)[C@@H]3C2=CO1	-	-	0	0	-	?
O=C(Cc1ccc(S(=O)(=O)N2CCCC2)s1)Nc1nc2c(s1)CCCC2	0	0	0	0	0	10µM
CC1Cc2ccccc2N1C(=O)C1CCCCN1S(=O)(=O)c1ccccc1 (centres undefined)	0	0	0	0	0	0
CCOC(=O)Nc1nc(-c2ccccc2)c(C(=O)c2ccccc2)s1	0	-82.9	?	?	0	?
Cc1cc(SCC(=O)OCC(=O)NC(C)c2ccccc2)c(C)cc1Br (centres undefined)	-	0	0	0	0	0
CCOC(=O)Nc1ccc(C(=O)NCC2CCCO2)cc1 (centres undefined)	0	0	0	0	16µM	0
